According to article PMC4552634, “A New Set of Chemical Starting Points with Plasmodium falciparum Transmission-Blocking Potential for Antimalarial Drug Discovery” (PLoS ONE, 2015):
Hit rate of the full screen: of about 13,000 compounds, about 3,200 (25%) showed an effect of 50% or more. The list shows a part of the results.

Test system: P. falciparum stage V gametocytes
Set-up: BacTiter-Glo ATP luminescence viability of purified stage V gametocytes in 384-well plates, per cent inhibition versus DMSO
Settings: 48 h, 5 µM; inhibitor

Compound | % Inhibition [%]
COc1cc2c(cc1N1CC(C)NC(C)C1)N(C(=O)c1ccc(-c3ccc(-c4ncc[nH]4)cc3C)cc1)CC2 (stereo not drawn) [TCMDC-141160] | 13.02
c1cc(CN2CCN(CCN3CCOCC3)CC2)cc(-c2cccc(-c3nc4ccccc4[nH]3)c2)c1 [TCMDC-133922] | -15.36
COc1ccc(-c2cccc(NC(=O)c3cccc(C#N)c3)c2)cc1CN(C)CCO [TCMDC-132625] | 94.55
CC(Cc1ccc(OCC(=O)NCC2CCN(CCc3cccc(Cl)c3)CC2)cc1)NCCc1cccc(Cl)c1 (stereo not shown) [TCMDC-139834] | 46.25
CC(=O)Nc1ccc(S(=O)(=O)Nc2ccc(Nc3nc(C)cc(N(C)C)n3)cc2)cc1 [TCMDC-124951] | -47.31
CCN(Cc1ccccc1)C1CCN(Cc2cc(Br)ccc2O)CC1 [TCMDC-123661] | 1.171
CCCn1c(Sc2ccc(C#N)c([N+](=O)[O-])c2)nnc1-c1ccc(N(C)C)cc1 [TCMDC-135610] | 57.06
Cc1nc(-c2nc(N3CCOCC3)ncc2-c2ccsc2)sc1C [TCMDC-125356] | 0.6256
CN1CCN(c2ccnc3ccc(NC(=O)Nc4cccc(C#N)c4)cc23)CC1 [TCMDC-139323] | 13.5
CCc1cn(C)c2c(N3CCCC3=O)cc(C(=O)N[C@@H](Cc3ccccc3)[C@H](O)CNC3CCCCC3)cc12 [TCMDC-135198] | 56.93
COc1ccc(C=CC(=O)N2CCC(CN3CCC(c4c[nH]c5ccccc45)CC3)CC2)cc1OC [TCMDC-139944] | -13.45
C[C@@H]1C[C@@H]([C@H](O)CC2CC(=O)NC(=O)C2)C(=O)[C@@H](C)C1 [TCMDC-125838] | 50.08
CCCCCCN1CCCN(Cc2ccc(C(=O)Nc3ccc(C(C)(C)C)cc3)cc2)CC1 [TCMDC-136446] | -5.342
COc1cc(Cc2cnc(N)nc2N)cc(OCCCCC2NC(=O)NC2=O)c1OC (stereo not drawn) [TCMDC-137299] | 4.359
CC(C)CCCC(C)(C)NC[C@@H](O)[C@H](Cc1ccccc1)NC(=O)c1cc(NC(C)C)cc(N2CCCCS2(=O)=O)c1F [TCMDC-135540] | 50.35
CCCCN(C)CC#Cc1ccc(-c2ccc3[nH]c(C)c(Br)c(=O)c3c2)cn1 [TCMDC-136285] | 11.41
COc1ccc2nccc([C@@H](O)CN3CCC(NCc4cc5cc(OC(F)(F)F)ccc5[nH]4)CC3)c2c1 [TCMDC-140692] | 96.42
COc1cc(NCC2(CNCc3cn(Cc4ccccc4)c4ccccc34)CCCCC2)nc2ccccc12.Cl [TCMDC-140539] | 107.8
CCCC1N=C(N)N=C(N)N1c1cccc([N+](=O)[O-])c1 (stereo not shown) [TCMDC-131299] | -55.59
Cc1ccc(C(=O)NCC2CCN(c3ccc(C(F)(F)F)cc3NC(=O)c3ccco3)CC2)cn1 [TCMDC-134179] | 52.48
COc1ccc2nccc([C@@H](O)CN3CCC(NCc4cc5cccc(OC)c5o4)CC3)c2c1 [TCMDC-140683] | -7.327
CCN(CC)CCCN(C(=O)Nc1ccc(C#N)cc1)c1nc(-c2ccc(F)cc2)cs1 [TCMDC-136664] | -0.5138
O=C(NC1CCC(CN2CCC(c3c[nH]c4ccccc34)CC2)CC1)c1cc2ccccc2o1 (stereo not shown) [TCMDC-139764] | 94.95
CCn1ccc2c(N3CCCS3(=O)=O)cc(C(=O)N[C@@H](Cc3ccccc3)[C@H](O)CNC3CCCCC3)cc21 [TCMDC-135315] | 41.25

Compound | % Inhibition [%]
CC(=O)Nc1ccc(C(=O)Nc2cccc(-c3cccc(-c4nc5ccc(F)cc5[nH]4)c3)c2)cn1 [TCMDC-136824] | -57.69
O=C(/C=C/c1ccc(Cl)c(Cl)c1)NCC1CCC(N2CCC(c3c[nH]c4ccccc34)CC2)CC1 (stereo not drawn) [TCMDC-139676] | 103.8
Cc1cc(O)cc2c(C3CCN(CC4CCN(C(=O)/C=C/c5ccc(Cl)c(Cl)c5)CC4)CC3)c[nH]c12 [TCMDC-140065] | -70.17
CC(=NO)C1=C(O)C(c2ccccc2)N(c2ccccc2)C1=O (stereo not shown) [TCMDC-131673] | 13.72
CC[C@H]1CN2CC[C@H]1C[C@H]2[C@H](O)c1cc(N2CCCC(C(=O)N(CC)CC)C2)nc2ccc(OC)cc12 (stereo partly drawn) [TCMDC-141434] | 46.24
COC(=O)Cn1c2ccccc2c2c(N)c(C(=O)OC)c(C)nc21 [TCMDC-131562] | 7.659
Cc1cccc2nc(-c3cccc(-c4ccc(CNCc5ccc(S(C)(=O)=O)cc5)cc4)c3)[nH]c12.O=C(O)C(F)(F)F [TCMDC-132898] | -16.63
O=C(Nc1cccc(CN2CCCN(Cc3ncc[nH]3)CC2)c1)c1cc2ccccc2s1 [TCMDC-141877] | 80.03
CN(C(=O)Cc1ccc(Cl)cc1)C1CCN(CCCCCNC(=O)/C=C/c2ccc(Cl)c(Cl)c2)CC1 [TCMDC-139988] | -15.24
O=C(NCCCCN1CCC(c2ccc3ccccc3c2)CC1)c1ccc(NC(=O)c2ccc(Cl)cc2)cc1 [TCMDC-138378] | -9.216
Cc1cc(C(=O)NC2CCN(Cc3ccccc3)CC2)ccc1-c1nc2cc(Cl)c(Cl)cc2[nH]1 [TCMDC-140081] | 10.28
O=C(Nc1ccc(F)c(Cl)c1)NC1CCN(c2ccnc3cc(Cl)ccc23)C1 (stereo not shown) [TCMDC-133404] | -39.28
O=C(NC(=S)NCc1ccncc1)c1ccccc1 [TCMDC-123842] | -6.445
COc1ccc(CCCCN2C(=O)C(c3ccccc3)(c3ccccc3)N=C2N)cc1 [TCMDC-136522] | -62.46
COc1cccc(Nc2nc(N)c3ccccc3n2)c1.Cl [TCMDC-123746] | 24.77
COc1cc(Cc2cnc(N)nc2N)cc(OCCCCC#N)c1OC [TCMDC-138035] | -14.37
FC(F)(F)c1ccc(N2CCCN(Cc3cccc(-c4ccccc4CNCc4ccc5c(c4)OCO5)c3)CC2)nc1 [TCMDC-140216] | -3.324
Cc1nc(-c2cccc(Nc3nccc(NCC(O)c4ccccc4C)n3)c2)cs1 (stereo not shown) [TCMDC-136567] | -8.142
CCN(CC)CCCN(CCCN(CC)CC)c1cc(C)nc(Nc2ccc(Br)cc2)n1 [TCMDC-138007] | 66.18
Cc1cc(NN=Cc2ccc(F)cc2)c2ccc(F)cc2n1 [TCMDC-142039] | -75.1
CCOCCCNc1nc2cc(OC)c(OC)cc2c2nc(-c3ccccc3)nn12 [TCMDC-124406] | -8.61
O=C(/C=C/c1ccc(Cl)cc1)NCCCCCN1CCN(C(=O)C=Cc2ccc(Cl)c(Cl)c2)CC1 [TCMDC-135914] | 71.52
Cc1cc(N)c2cc(NC(=O)c3cc(C(F)(F)F)cc(C(F)(F)F)c3)ccc2n1 [TCMDC-139377] | 129.8
O=C(Nc1cccc(CN2CCN(C(=O)c3cccc(F)c3)CC2)c1)c1ccco1 [TCMDC-136324] | 35.66

Compound | % Inhibition [%]
Cc1ccccc1C1CCN(C2CCC(NC(=O)c3ccc(-c4ccccn4)s3)CC2)CC1 (stereo not shown) [TCMDC-134106] | -14.35
Cc1cc(OCCCN2CCC(NS(=O)(=O)c3cccc(Br)c3)CC2)c2ccccc2n1 [TCMDC-136279] | -49.51
O=C(Nc1cccc(Oc2ccccc2)c1)N[C@H]1CCN(Cc2ccc(OCCCN3CCCCC3)cc2)C1 [TCMDC-141785] | 106.3
CNC(=O)c1cc(Nc2nnc(-c3ccc(C)c(S(=O)(=O)NC4CCCCC4)c3)c3ccccc23)ccc1OC [TCMDC-125661] | -9.997
O=C(NCCCCCN1CCC(c2c[nH]c3ccccc23)CC1)Nc1ccc(I)c(Cl)c1 [TCMDC-139202] | -23.12
CC(C)CNC(=S)N1CCCN(c2nc3ccc(Cl)cc3s2)CC1 [TCMDC-139465] | 24.85
Cc1cc(NN=Cc2cccc(Cl)c2)c2ccccc2n1 [TCMDC-142060] | -14.77
c1ccc(-n2cncn2)cc1 [TCMDC-124291] | 2.88
CCCN(CCC)S(=O)(=O)c1ccc(C(=O)Nc2nc3ccc(-c4cc(=O)[nH]c(Nc5ccccc5Cl)n4)cc3[nH]2)cc1 [TCMDC-135852] | -12.1
O=C(NC1CCN(c2ccnc3cc(Cl)ccc23)C1)c1ccc(F)cc1 (stereo not drawn) [TCMDC-133653] | -3.627
Nc1nc(N)c2c(ccc3c2ccn3Cc2ccccn2)n1 [TCMDC-137980] | 111.5
COc1ccc(OC)c2c1CCN(CCN1CCC(C(=O)Nc3ccc(C(=O)Nc4ccc(Cl)cc4)cc3)CC1)C2 [TCMDC-138820] | 2.402
N#Cc1ccc(-c2ccc(OCC(O)CN3CCCN(Cc4cccc(O)c4Cl)CC3)cc2)cc1 (stereo not drawn) [TCMDC-141431] | -23.75
O=C(O)/C=C/c1cccc(F)c1F [TCMDC-124298] | -5.397
O=C(NC1CCC(CCN2Cc3ccc(Br)cc3C2)CC1)c1cccc(-c2cccnc2)c1 (stereo not drawn) [TCMDC-139603] | 36.86
O=C(CNC(=O)c1ccc(O)cc1)Nc1cccc(-c2cccc(-c3nc4ccc(C(F)(F)F)cc4[nH]3)c2)c1 [TCMDC-136816] | 11.2
CCCCOc1cc2c(cc1OCC)C(C=Cc1ccc(Cl)cc1Cl)=NCC2.Cl [TCMDC-137450] | 76.64
CN(C)C1CCN(Cc2ccc(N3CCN(Cc4cccc5[nH]ccc45)CC3)nc2)CC1 [TCMDC-125091] | 12.57
CN1CCN(CCCN(Cc2ccc(-c3ccc(CNCc4ccc5c(c4)OCO5)cc3)cc2)C(=O)Nc2ccccc2)CC1 [TCMDC-140607] | 58.83
O=C(NCCCCCN1CCC(c2ccc(O)cc2)CC1)c1ccc(-c2ccccc2)cc1 [TCMDC-139196] | -56.25
Cc1ccc(Cn2ncc(N3CCC(N)CC3)c(Cl)c2=O)cc1NC(=O)Nc1ccc(-c2ccccc2)cc1 [TCMDC-141932] | 107.1
CCc1c(CCNCCCCCCNC(C)(C)Cc2ccc3c(c2CC)OCO3)ccc(OC)c1OC [TCMDC-132055] | 110.7
